Compound activity (PubChem)
Rows were chosen to be rich in hits. Some 21% of all compounds tested hit in one or more screens of this group.
Shiga inhibitor = blocks Shiga toxin action in Vero cells; Vero cells, Shiga toxin protein synthesis inhibition reporter; inhibition, % at 38.7 µM; 290,000 tested, 9.2% active; in the data active = inhibition mostly above about 28%, no sharp cut-off; inactive = mostly below about 43%; also: 0% is about no effect
Pf growth 48h = P. falciparum growth inhibition at 48 hours (one generation) | P. falciparum luciferase growth in erythrocytes, 48 h | Potency, µM (highest dose often 28.7 µM), for inactives: top-dose activity change, negative = inhibition, hits mostly inhibitors | 310,000 tested, 5.9% active; also: potency is read from the fitted curve at half-maximal effect; % is scaled to controls: 0 for no effect and ±100 for the full control effect
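Erythrocytes infected with P. falciparum carrying an integrated firefly luciferase reporter (2% hematocrit, 0.1% parasitemia final) were exposed to compounds in RPMI 1640 with 0.5% Albumax at 37 C, 5% CO2. Growth inhibition was scored as reduced luminescence.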
HCV inh = blocks hepatitis C virus; Potency, µM (titrated, usually from 41.8 µM), for the others: top-dose activity change, negative = inhibition, usual class: inhibitors; Huh7.5.1 HCVcc-Cre infection, luciferase reporter, 44 h; AID 651820; 340,000 tested, 3.4% active; also: potency is read from the fitted curve at half-maximal effect; % is scaled to controls: 0 for no effect and ±100 for the full control effect
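Whole-lifecycle infectious HCVcc-Cre system; cells 1,000/well, compound then virus (~0.5 moi) added 4 h after plating, 44 h culture. Luciferase read 15 sec following 15 min substrate incubation, room temp.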
Pf growth 96h = inhibits malaria parasite growth, 96 h; P. falciparum luciferase reporter growth, 96 h; Potency, µM (highest dose often 28.7 µM), inactives show at the top dose activity change, negative = inhibition, usual class: inhibitors; 320,000 tested, 6.9% active; also: potency is read from the fitted curve at half-maximal effect; % is scaled to controls: 0 for no effect and ±100 for the full control effect
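Parasite growth measured via integrated firefly luciferase reporter in P. falciparum. Infected erythrocytes at 2% hematocrit, 0.05% parasitemia final were treated 96 hours at 37 C under 5% CO2, and luminescence was read.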
Cycloheximide cs = counter-screen for Shiga toxin inhibitors: cycloheximide protein synthesis inhibition | cell reporter, cycloheximide protein synthesis inhibition counterscreen | max response, % | 300,000 tested, 12% active | AID 2314; in the data active = max response mostly above about 13%, no sharp cut-off; inactive = mostly below about 14%; also: read at 38.3 µM for the half of the compounds with a filed dose; 0% is about no effect
HCMV inh = human cytomegalovirus inhibition; HFF cells, HCMV-luciferase reporter, 72 h; stronger effect = lower value; activity change, negative = inhibition, % at 57.5 µM; 410,000 tested, 4.5% active; AID 1259415; in the data active = activity change below about -60%; inconclusive = no clear call, values can overlap the other calls; inactive = above about -39%; also: % is scaled to controls: 0 for no effect and ±100 for the full control effect
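After 16 h attachment at 37C, HFF cells received test compound and HCMV-luciferase (1 PFU/cell); reporter luminescence read 72 h later, data normalized against buffer-only and known inhibitor Salinomycin.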
Active calls of the source: *; ? = inconclusive; . = no result shown. Unless noted, calls follow the shape of the dose curve; as a rule, active = well fitted inhibition curve with a large enough effect; inconclusive = small, poorly fitted or top-dose-only effect, or another doubt; inactive = no such curve, though single readings can be large or run the other way.

SMILES	Shiga inhibitor	Pf growth 48h	HCV inh	Pf growth 96h	Cycloheximide cs	HCMV inh
Cc1nn2c(=O)c(NC(=O)c3ccc(Cl)cc3)cnc2s1	52*	4%	21%	17%	36*	-39
CCN(C(=O)c1ccc2c(c1)N(Cc1cccc(Cl)c1)C(=O)c1ccccc1S2=O)c1ccccc1 (stereo not drawn)	.	.	.	.	.	-40
O=C(Nc1ccccc1F)c1ccc2snnc2c1	60*	0%	7%	-7%	38*	29
CCCn1c(NC(=O)c2ccccc2)nc2ccccc21	32	?	?	54%	17	-15
Cc1occc1C(=O)Nc1cccc(Cl)c1Cl	48	54%	0%	92%	24*	14
O=C(c1ccncc1)N1N=C(c2ccc(Br)cc2)CC1c1ccccc1O (stereo not drawn)	-8	?	?	?	-4	1
COc1ccc(OC2C(=O)N(Cc3ccc4c(c3)OCO4)C2c2sccc2C)cc1 (stereo not drawn)	-25	?	?	4.1µM*	-1	-32
COC(=O)C1=C(C)N(c2ccc(OC)cc2)C(C)=C(C(=O)OC)C1c1ccccc1	-1	1.3µM*	?	?	-2	16
CCCN(CCC)C(=O)C1CCN(c2cc(C)nc3c(-c4ccc(Cl)cc4)c(C)nn23)CC1	.	.	.	.	.	9
Cc1cc(=O)n2[nH]c(-c3ccsc3-n3c(C)ccc3C)cc2n1	9	73%	-7%	6.6µM*	33	-17
O=C(N/N=C/c1cc(Br)ccc1OC(=O)c1ccc(Br)cc1)c1ccncc1	57	1.7µM*	3.2µM*	15%	-2	-16
Cc1cc(Br)ccc1NC(=O)Cn1cc(S(=O)(=O)N2CCN(c3ccccc3F)CC2)c2ccccc2c1=O	.	.	.	.	.	10
Cc1c(C(=O)NCC2COc3ccccc3O2)oc2ccc(S(=O)(=O)N3CC(C)CC(C)C3)cc12 (stereo not drawn)	9	8.3µM*	?	.	-2	-16
Cc1ccccc1C(=O)OCC(=O)Nc1cccc(S(=O)(=O)NC2=NCCC2)c1	.	.	-22%	.	.	-3
N#Cc1ccccc1Cn1cc(/C=C/[N+](=O)[O-])c2ccccc21	-21	9.3µM*	?	21%	-11	-101*
CCc1ccc(NC(=O)CCC(=O)Nc2nnc(C(F)(F)F)s2)cc1	4	46%	-4%	43%	-3	7
CC1(C)Cc2ccccc2C(/C(C#N)=N/O)=N1	12	-11%	2%	?	-3	12
CC(C)c1cccc(-c2nc3c(NCc4cccc(N(C)C)c4)nccc3[nH]2)c1	.	.	.	.	.	0
CCOC(=O)c1cnc2ccc(C)cc2c1Sc1ccccc1	62*	?	?	?	34*	?
Cc1cccc(C)c1NC(=S)N=Nc1c(O)n(C)c2ccc(S(=O)(=O)N3CCOCC3)cc12	-12	?	?	?	-5	-29
CCOc1ccc(Br)cc1S(=O)(=O)N1CCC(C(N)=O)CC1	-18	-15%	26%	1%	1	-64*
O=C(OCC#CCSc1nnc(-c2cccc3ccccc23)s1)c1cccs1	.	-12%	.	8%	.	.
CC1(C)Cc2c(cnn2-c2ccccc2)C(=O)/C1=N\NC(=O)c1ccccc1O	32	?	?	.	16*	130
O=C(CNCc1ccco1)Nc1ccc(N2CCCCCC2)cc1	35	17%	-4%	0%	30*	2
COCCNc1nc2c(c(=O)n(Cc3ccc(OC)cc3)c(=O)n2C)n1C	-16	-24%	11%	29%	3	-18
SMILES	Shiga inhibitor	Pf growth 48h	HCV inh	Pf growth 96h	Cycloheximide cs	HCMV inh
CC(=O)Nc1nonc1-c1nnc(SCC(=O)Nc2ccc(C)c(Cl)c2)n1-c1ccccc1	.	.	.	.	.	-24
CC(C)Nc1nnc(SCC(=O)Nc2ccc3c(c2)C(=O)c2ccccc2C3=O)s1	70*	41%	?	?	41*	73
CCc1ccccc1Nc1cc(C(=O)NC(C)c2ccccc2)c2ccccc2n1 (stereo not drawn)	.	.	.	.	.	6
COc1ccc(/C=C/c2nc(C)c(-c3ccccc3)c(=O)[nH]2)cc1OC	-9	?	0%	-99%	-4	-65*
O=C(Nc1ccncc1)C1CCN(S(=O)(=O)c2ccc(Cl)c(C(F)(F)F)c2)CC1	.	?	?	12µM*	.	-27
CCOC(=O)c1c(NC(=O)COC(=O)c2nc(Cl)ccc2Cl)sc(C(=O)NC)c1C	.	-6%	?	27%	.	-18
CC(C)c1ccc(NC(=O)C2CCN(C(=O)c3ccc(F)cc3)CC2)cc1	.	.	.	.	.	-19
C/C(=N/OCC(=O)NCCCCCCNC(=O)CO/N=C(/C)c1cccs1)c1cccs1	28	-21%	22µM*	?	6	?
CN(C)CCN(C(=O)c1ccc(N2C(=O)CCC2=O)cc1)c1nc2cc3c(cc2s1)OCO3	30	10%	5%	16%	15	-23
C=C1C2(C(=O)Nc3ccc(SC(F)F)cc3)CCC(C2)C1(C)C (stereo not drawn)	-5	4%	3%	?	-4	10
Cc1cc(CN2CCN(c3cccc(C)c3C)CC2)cs1	.	.	.	.	.	-69*
Cc1cc2ncn(CCOc3ccccc3C#N)c2cc1C	-2	?	-30%	13µM*	18	34
COc1cccc(CN2CCN(CC(=O)NCCc3ccccc3)CC2)c1	-3	-3%	-4%	-1%	9	-6
COc1ccc2c(CNC3CCCCCC3)c(C(=O)O)n(Cc3ccc(C)cc3)c2c1	.	.	.	.	.	11
COc1cc2c(c3c1c(=O)c1cccc(F)c1n3C)C=CC(C)(C)O2	.	.	.	.	.	-13
Cc1ccc(NS(=O)(=O)c2ccc(Cl)c(C(=O)Nc3ccccc3-c3nc4ccccc4[nH]3)c2)cc1C	22	10µM*	3.5µM*	12µM*	9	-85*
CCOc1ccc(NC(N)=O)cc1	1	4%	2%	.	-3	-12
COC(=O)COc1ccc2cc(-c3ccc(OC)cc3)c(=O)oc2c1	-6	102%	-2%	94%	2	26
COc1ccc(C2C3C=CCC(C)C3C(=O)N2Cc2ccccc2)cc1Cl (stereo not drawn)	6	.	.	.	-9	.
CCCCCOc1ccc(C(=O)CCC(=O)NC(C)c2ccc(S(N)(=O)=O)cc2)cc1 (stereo not drawn)	.	.	?	.	.	-8
Cc1cc(F)ccc1S(=O)(=O)N1CCCOC1CNC(=O)C(=O)NCCc1c[nH]c2ccccc12 (stereo not drawn)	-9	?	11µM*	9.3µM*	-4	-36
CN1N=C(C(=O)N2CCc3c([nH]c4ccccc34)C2c2ccccc2Cl)CCC1=O (stereo not drawn)	74*	1.7µM*	-44%	10µM*	43*	158
Cc1ccccc1N(CC(=O)N1CCOCC1)S(C)(=O)=O	71	?	3%	8%	9	-20
CCn1c(SCc2ccc(C(=O)OC)o2)nc2sc3c(c2c1=O)CCCC3	-22	-15%	16%	1µM*	-1	5
O=[N+]([O-])c1cccc(-c2cnc3ccccc3n2)c1	63*	93%	5%	-3%	24*	28
COc1ccc(CCNC(=O)c2ccc3[nH]c(C)c(C)c3c2)cc1OC	.	.	.	.	.	-15
